From PubChem BioAssay (NCI)
Compounds without any hit were thinned out: in the full panel of roughly 83,000, 20% have a hit.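 The test compound was applied at a single concentration to cells in 96-well plates for 48 hours, and percent growth was recorded.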 A number with no mark means an inactive call. Activity calls are given as the source filed them. Rule for the calls: active = growth percent below 10; inactive = the rest.

What follows are compounds tested on SF-295 CNS (assay: NCI-60 one-dose screen, 48 h (100 = growth as untreated, 0 = no growth, -100 = all killed)). Details: 10 µM unless noted.
`CC(=O)CCC(=O)OCc1cc(=O)c(O)co1` gave a growth of 103%.
With `O=C(c1nc2ccccc2[nH]1)C1C(c2ccc(Cl)cc2)C2CC3CCCC[C@H]3N2[C@@]12C(=O)Nc1cc(Cl)ccc12` (stereo partly specified) the growth was 32.6%.
In the case of `COc1cccc(-c2nc3occn3c2-c2ccnc(NCCNS(=O)(=O)c3cccc4ccccc34)n2)c1`, the growth is reported as 106%.
`COc1cc(-c2n/c(=C\c3c(O)[nH]c4ccc(Cl)cc34)cc3c2=Nc2ccccc2-3)ccc1F` was tested, and the growth was 43.1%.
Work on `NNC(=O)c1ccc(-n2nc(-c3ccccc3)c3ccccc32)cc1` yielded a growth of 75.2%.
`O=C1Nc2cc(-c3cccc(O)c3)ccc2/C1=C/c1ccc[nH]1` was tested, and the growth was 19.3%.
`COc1cccc(/C=N/NC(=O)c2cnn3c2NC(c2ccccc2)C3)c1Oc1ccccc1` (stereo unspecified) gave a growth of 63.3%.
For `S=c1cc(S)c2cc(Br)ccc2[nH]1`, the growth was 100%.
For `O=C(NCCc1ccccc1)Nc1ccc2cc3ccc(NC(=O)NCCc4ccccc4)cc3nc2c1`, the growth was 0.203% (active).
`CCN(CC)CCCC(C)Nc1cc(O)cc2cccnc12` (stereo unspecified) showed a growth of 104%.
`CCOC(=O)C1=C(C)NC(SCc2cc(=O)oc3ccc(F)cc23)=N[C@@H]1c1cccc2ccccc12` gave a growth of 97.9%.
With `COc1ccc(C(=O)c2cc(OC)c(OC)c(OC)c2)cc1O` the growth was -8.79% (active).
Work on `CCCOC(=O)N[C@H]1CCc2c(Cl)c(OC)c(OC)c(OC)c2-c2ccc(SC)c(=O)cc21` yielded a growth of 17.5%.
Compound `Cc1ccc(/C=N/NC(=O)CSc2nc3ccccc3c(=O)n2Cc2ccc(S(N)(=O)=O)cc2)cc1` has a growth of 95%.
Compound `O=C(CCN1CCCC1)Nc1ccc2c(NCCCCc3ccccc3)c3ccccc3nc2c1` has a growth of 43.4%.
For `CSc1nc2sc3cccc(Cl)c3n2c(=N)c1C#N`, the growth was 108%.
In the case of `C#CCNC(=O)c1cccc2c1cc(C)n2-c1nc2c(c(NCc3ccccc3)n1)CCCC2`, the growth is reported as -68.2% (active).
`Cc1ccc(S(=O)(=O)NNC(=O)/C(=C\c2ccc(Cl)cc2)c2nc3ccccc3s2)cc1` was tested, and the growth was 103%.
Work on `O=[N+]([O-])CC(c1ccccc1)c1c[nH]c2ccccc12` (stereo unspecified) yielded a growth of 44.1%.
Compound `Nc1nc(Nc2ccccc2SSc2ccccc2Nc2nc(N)nc(-c3ccc(C(F)(F)F)cc3)n2)nc(-c2ccc(C(F)(F)F)cc2)n1` has a growth of 65.5%.
Compound `CCCCCC(=O)Oc1ccc(/C(=C(\C)c2ccccc2)c2ccc(OCCN3CCCCC3)cc2)cc1` has a growth of 84.2%.
Compound `C/C(=N\Nc1cc(C)nc2ccc(Br)cc12)c1ccc([N+](=O)[O-])cc1` has a growth of 49.4%.
`COc1cccc(-c2ccc3c(c2)NC(=O)/C3=C\c2ccc[nH]2)c1` gave a growth of 61.8%.
`CCC(=O)Oc1ccc(/C(=C(\C)c2ccccc2)c2ccc(OCCN3CCCCC3)cc2)cc1` gave a growth of 86.5%.
Compound `COc1cc(CC(=O)c2ccc(O)c(OC)c2)ccc1O` has a growth of 98.9%.
`Brc1ccc2[nH]cc(-c3cncn3CCc3ccccc3)c2c1` was tested, and the growth was 37.7%.
`CCNC(=O)Oc1ccc(/C(=C(\C)c2ccccc2)c2ccc(OCCCN(C)C)cc2)cc1` showed a growth of 52.4%.
`O=C(/C=C/c1ccc(F)cc1)c1ccc(NC(=O)N2CCN(c3cc4c(cc3F)c(=O)c(C(=O)O)cn4C3CC3)CC2)cc1` was tested, and the growth was 98.7%.
`O=S(=O)(NCCNc1nccc(-c2c(-c3cccc(O)c3)nc3occn23)n1)c1ccccc1` was tested, and the growth was 96.6%.
In the case of `COc1ccc(C(=O)c2cc(C)c(OC)c(C)c2)c(OC)c1N(C(=O)CCl)C(=O)CCl`, the growth is reported as 5.4% (active).
`O=C(/C=C/c1ccc[nH]1)c1ccc(-n2ccc(C(F)(F)F)n2)c(F)c1` was tested, and the growth was 90.2%.
`COc1ccc(C(=O)C2C(C#N)C(C#N)C3c4ccccc4C=CN23)cc1` (stereo unspecified) was tested, and the growth was 95.8%.
With `c1ccc(-c2cn3c(ccc4ccccc43)n2)cc1` the growth was 60.2%.
`CNC(=O)c1cccc(Cn2nc(C)c(NC(=O)c3ccc(COc4ccc(C(F)(F)F)cc4C)cc3)c2C)n1` was tested, and the growth was 25.8%.
Work on `COc1ccc(OC)c(-c2cc(-c3ccc(Cl)cc3)c3c(N)c(C(=O)c4ccc(Cl)cc4)sc3n2)c1` yielded a growth of 99.2%.
`CCCOc1ccc(/C=N/Nc2cc(C)nc3ccc(Cl)cc23)cc1` was tested, and the growth was -74.3% (active).
In the case of `O=C(Cc1ccccc1)NNc1nc(Cl)nc(N2CCN(C(c3ccccc3)c3ccccc3)CC2)n1`, the growth is reported as 98.6%.
In the case of `C#CCNC(=O)[C@H](Cc1ccccc1)NC(=O)[C@]12CC[C@@H](C(=C)C)[C@@H]1[C@H]1CC[C@@H]3[C@@]4(C)CCC(=O)C(C)(C)[C@@H]4CC[C@@]3(C)[C@]1(C)CC2`, the growth is reported as 73.4%.

What follows are compounds tested on SF-539 CNS in the same assay as above. Details: 10 µM unless noted.
`CC(=O)CCC(=O)OCc1cc(=O)c(O)co1` showed a growth of 110%.
With `O=C(c1nc2ccccc2[nH]1)C1C(c2ccc(Cl)cc2)C2CC3CCCC[C@H]3N2[C@@]12C(=O)Nc1cc(Cl)ccc12` (stereo partly specified) the growth was 60.6%.
Compound `COc1cccc(-c2nc3occn3c2-c2ccnc(NCCNS(=O)(=O)c3cccc4ccccc34)n2)c1` has a growth of 109%.
In the case of `COc1cc(-c2n/c(=C\c3c(O)[nH]c4ccc(Cl)cc34)cc3c2=Nc2ccccc2-3)ccc1F`, the growth is reported as 54.6%.
For `NNC(=O)c1ccc(-n2nc(-c3ccccc3)c3ccccc32)cc1`, the growth was 82.8%.
With `O=C1Nc2cc(-c3cccc(O)c3)ccc2/C1=C/c1ccc[nH]1` the growth was -48.7% (active).
`COc1cccc(/C=N/NC(=O)c2cnn3c2NC(c2ccccc2)C3)c1Oc1ccccc1` (stereo unspecified) gave a growth of 84%.
With `S=c1cc(S)c2cc(Br)ccc2[nH]1` the growth was 97.7%.
With `O=C(NCCc1ccccc1)Nc1ccc2cc3ccc(NC(=O)NCCc4ccccc4)cc3nc2c1` the growth was -61.7% (active).
`CCN(CC)CCCC(C)Nc1cc(O)cc2cccnc12` (stereo unspecified) showed a growth of 103%.
`CCOC(=O)C1=C(C)NC(SCc2cc(=O)oc3ccc(F)cc23)=N[C@@H]1c1cccc2ccccc12` showed a growth of 114%.
`COc1ccc(C(=O)c2cc(OC)c(OC)c(OC)c2)cc1O` was tested, and the growth was -22.1% (active).
`CCCOC(=O)N[C@H]1CCc2c(Cl)c(OC)c(OC)c(OC)c2-c2ccc(SC)c(=O)cc21` was tested, and the growth was 3.18% (active).
For `Cc1ccc(/C=N/NC(=O)CSc2nc3ccccc3c(=O)n2Cc2ccc(S(N)(=O)=O)cc2)cc1`, the growth was 102%.
In the case of `O=C(CCN1CCCC1)Nc1ccc2c(NCCCCc3ccccc3)c3ccccc3nc2c1`, the growth is reported as -70.3% (active).
Work on `CSc1nc2sc3cccc(Cl)c3n2c(=N)c1C#N` yielded a growth of 109%.
For `C#CCNC(=O)c1cccc2c1cc(C)n2-c1nc2c(c(NCc3ccccc3)n1)CCCC2`, the growth was -23.4% (active).
Compound `Cc1ccc(S(=O)(=O)NNC(=O)/C(=C\c2ccc(Cl)cc2)c2nc3ccccc3s2)cc1` has a growth of 104%.
For `O=[N+]([O-])CC(c1ccccc1)c1c[nH]c2ccccc12` (stereo unspecified), the growth was 50.2%.
`Nc1nc(Nc2ccccc2SSc2ccccc2Nc2nc(N)nc(-c3ccc(C(F)(F)F)cc3)n2)nc(-c2ccc(C(F)(F)F)cc2)n1` gave a growth of 88.2%.
`CCCCCC(=O)Oc1ccc(/C(=C(\C)c2ccccc2)c2ccc(OCCN3CCCCC3)cc2)cc1` gave a growth of 59.4%.
For `C/C(=N\Nc1cc(C)nc2ccc(Br)cc12)c1ccc([N+](=O)[O-])cc1`, the growth was -43.6% (active).
`COc1cccc(-c2ccc3c(c2)NC(=O)/C3=C\c2ccc[nH]2)c1` showed a growth of 45.4%.
In the case of `CCC(=O)Oc1ccc(/C(=C(\C)c2ccccc2)c2ccc(OCCN3CCCCC3)cc2)cc1`, the growth is reported as 62.2%.
In the case of `COc1cc(CC(=O)c2ccc(O)c(OC)c2)ccc1O`, the growth is reported as 103%.
With `Brc1ccc2[nH]cc(-c3cncn3CCc3ccccc3)c2c1` the growth was 65.2%.
`CCNC(=O)Oc1ccc(/C(=C(\C)c2ccccc2)c2ccc(OCCCN(C)C)cc2)cc1` was tested, and the growth was 65.8%.
For `O=C(/C=C/c1ccc(F)cc1)c1ccc(NC(=O)N2CCN(c3cc4c(cc3F)c(=O)c(C(=O)O)cn4C3CC3)CC2)cc1`, the growth was 94.1%.
Work on `O=S(=O)(NCCNc1nccc(-c2c(-c3cccc(O)c3)nc3occn23)n1)c1ccccc1` yielded a growth of 105%.
`COc1ccc(C(=O)c2cc(C)c(OC)c(C)c2)c(OC)c1N(C(=O)CCl)C(=O)CCl` was tested, and the growth was -21.1% (active).
With `O=C(/C=C/c1ccc[nH]1)c1ccc(-n2ccc(C(F)(F)F)n2)c(F)c1` the growth was 69.7%.
`COc1ccc(C(=O)C2C(C#N)C(C#N)C3c4ccccc4C=CN23)cc1` (stereo unspecified) was tested, and the growth was 95.4%.
Compound `c1ccc(-c2cn3c(ccc4ccccc43)n2)cc1` has a growth of 62.6%.
Work on `CNC(=O)c1cccc(Cn2nc(C)c(NC(=O)c3ccc(COc4ccc(C(F)(F)F)cc4C)cc3)c2C)n1` yielded a growth of 72%.
In the case of `COc1ccc(OC)c(-c2cc(-c3ccc(Cl)cc3)c3c(N)c(C(=O)c4ccc(Cl)cc4)sc3n2)c1`, the growth is reported as 101%.
`CCCOc1ccc(/C=N/Nc2cc(C)nc3ccc(Cl)cc23)cc1` was tested, and the growth was -62.6% (active).
`O=C(Cc1ccccc1)NNc1nc(Cl)nc(N2CCN(C(c3ccccc3)c3ccccc3)CC2)n1` was tested, and the growth was 102%.
For `C#CCNC(=O)[C@H](Cc1ccccc1)NC(=O)[C@]12CC[C@@H](C(=C)C)[C@@H]1[C@H]1CC[C@@H]3[C@@]4(C)CCC(=O)C(C)(C)[C@@H]4CC[C@@]3(C)[C@]1(C)CC2`, the growth was 99.9%.
